Laboratory results as given in PubChem BioAssay AID1159580 (chemical genetic matrix, 2015).
Where “and” joins values, the source holds several entries; their conditions need not be identical. Equal values may be shown once. In all, about 5,500 compounds went through this assay and about 2,000 (36%) were called active. Another 18% or so got no clear call; they are omitted. Rule as the data show it: active = normalized growth mostly below about 0.91 (no sharp cut-off); inconclusive = no clear call, values can overlap the other calls; inactive = mostly above about 0.92. This is one part of the list.

Assay: chemical genetic growth profiling, strain panel (AID 1159580);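 also: tested at 20 µM; growth read once vehicle control cultures reached saturation at 30 °C; 1 = growth at the plate median or of vehicle wells; lower values mean less growth of the strain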
Details: S. cerevisiae deletion strains, growth OD

Measured: normalized growth

C[C@@H]1CC[C@@]2(OC1)OC1CC3C4CC=C5C[C@@H](O)CC[C@]5(C)C4CC[C@]3(C)C1[C@@H]2C (some centres not stated)
inactive: locus YAL021C, strain ccr4, active compounds read low 1.02 | locus YAL026C, strain drs2, active compounds read low 1.01 | locus YAL030W, strain snc1, active compounds read low 0.996 | locus YBL061C, strain skt5, active compounds read low 0.996 | locus YBR009C, strain hhf1, active compounds read low 1.01 | locus YBR021W, strain FUR4, active compounds read low 1.06 | locus YBR023C, strain chs3, active compounds read low 1 | locus YBR171W, strain sec66, active compounds read low 1 | locus YBR229C, strain ROT2, active compounds read low 1 | locus YBR231C, strain swc5, active compounds read low 0.996 | locus YBR279W, strain paf1, active compounds read low 1 | locus YCL011C, strain gbp2, active compounds read low 1.01 | locus YCL016C, strain dcc1, active compounds read low 0.996 | locus YCL029C, strain bik1, active compounds read low 0.965 | locus YCL061C, strain MRC1, active compounds read low 0.999 | locus YCL069W, strain vba3, active compounds read low 0.995 | locus YCR088W, strain abp1, active compounds read low 1 | locus YDL005C, strain med2, active compounds read low 1 | locus YDL035C, strain GPR1, active compounds read low 1.02 | locus YDL040C, strain nat1, active compounds read low 1 | locus YDL074C, strain BRE1, active compounds read low 1.02 | locus YDL101C, strain DUN1, active compounds read low 0.99 | locus YDL134C, strain PPH21, active compounds read low 0.977 | locus YDL185W, strain tfp1, active compounds read low 0.959 | locus YDL192W, strain arf1, active compounds read low 0.981 | locus YDR001C, strain nth1, active compounds read low 1 | locus YDR069C, strain doa4, active compounds read low 1.01 | locus YDR101C, strain arx1, active compounds read low 0.997 | locus YDR137W, strain rgp1, active compounds read low 0.991 | locus YDR150W, strain NUM1, active compounds read low 0.995 | locus YDR159W, strain sac3, active compounds read low 0.997 | locus YDR162C, strain NBP2, active compounds read low 1.01 | locus YDR195W, strain ref2 0.991 | locus YDR297W, strain sur2, active compounds read low 1.01 | locus YDR318W, strain mcm21, active compounds read low 0.972 | locus YDR334W, strain swr1, active compounds read low 1.01 | locus YDR335W, strain msn5, active compounds read low 1 | locus YDR388W, active compounds read low 0.976 | locus YDR392W, strain spt3, active compounds read low 0.985 | locus YDR502C, strain sam2, active compounds read low 0.986 | locus YEL003W, strain gim4, active compounds read low 1 | locus YEL037C, strain rad23, active compounds read low 0.994 | locus YEL061C, strain CIN8 (second series), active compounds read low 1.01 | locus YER015W, strain faa2, active compounds read low 0.979 | locus YER016W, strain bim1, active compounds read low 0.993 | locus YER110C, active compounds read low 0.969 | locus YER111C, strain swi4, active compounds read low 1.01 | locus YER155C, strain BEM2 (second series), active compounds read low 1.02 | locus YER155C, strain BEM2, active compounds read low 1 | locus YER167W, strain BCK2, active compounds read low 1.01 | locus YFR010W, strain ubp6, active compounds read low 1.01 | locus YGL078C, strain dbp3, active compounds read low 0.973 | locus YGL086W, strain mad1, active compounds read low 0.997 | locus YGL167C, strain pmr1, active compounds read low 0.994 | locus YGL173C, strain kem1, active compounds read low 1.01 | locus YGL227W, strain vid30, active compounds read low 0.978 | locus YGL240W, strain doc1, active compounds read low 0.985 | locus YGL248W, strain PDE1, active compounds read low 1.01 | locus YGL253W, strain hxk2, active compounds read low 1.01 | locus YGR078C, strain PAC10, active compounds read low 0.982 | locus YGR135W, strain pre9, active compounds read low 0.951 | locus YGR252W, strain gcn5, active compounds read low 0.989 | locus YHR013C, strain ard1, active compounds read low 0.986 | locus YHR027C, strain rpn1, active compounds read low 0.986 | locus YHR030C, strain SLT2, active compounds read low 0.994 and 0.991 | locus YHR079C, strain IRE1 (second series), active compounds read low 0.979 | locus YHR079C, strain IRE1, active compounds read low 0.979 | locus YHR094C, strain hxt1, active compounds read low 0.985 | locus YHR129C, strain ARP1, active compounds read low 0.993 | locus YHR142W, strain chs7, active compounds read low 1.01 | locus YHR200W, strain rpn10, active compounds read low 0.999 | locus YIL066C, strain RNR3, active compounds read low 1.01 | locus YIL073C, strain SPO22, active compounds read low 0.882 | locus YIL125W, strain kgd1, active compounds read low 0.985 | locus YIR030C, strain dcg1, active compounds read low 0.96 | locus YJL092W, strain hpr5, active compounds read low 1 | locus YJL095W, strain BCK1 (second series), active compounds read low 0.995 | locus YJL095W, strain BCK1, active compounds read low 0.989 and 0.99 | locus YJL115W, strain asf1, active compounds read low 0.997 | locus YJL129C, strain trk1, active compounds read low 0.97 | locus YJL134W, strain LCB3, active compounds read low 1 | locus YJL154C, strain vps35, active compounds read low 0.998 | locus YJL164C, strain tpk1, active compounds read low 1 | locus YJL166W, strain qcr8, active compounds read low 1.01 | locus YJL168C, strain set2, active compounds read low 0.977 | locus YJL187C, strain SWE1 (second series), active compounds read low 0.988 | locus YJL187C, strain SWE1, active compounds read low 1.02 | locus YJR043C, strain POL32, active compounds read low 1.04 | locus YJR066W, strain TOR1, active compounds read low 0.95 | locus YKL009W, strain mrt4, active compounds read low 0.986 | locus YKL068W, active compounds read low 0.984 | locus YKL085W, strain MDH1 (second series), active compounds read low 0.998 | locus YKL085W, strain MDH1, active compounds read low 0.998 | locus YKL160W, strain elf1, active compounds read low 0.987 | locus YKR001C, strain vps1, active compounds read low 0.985 | locus YKR026C, strain gcn3, active compounds read low 1 | locus YKR091W, strain srl3, active compounds read low 0.996 | locus YLL001W, strain dnm1, active compounds read low 0.997 | locus YLL026W, active compounds read low 1 | locus YLL041C, strain sdh2, active compounds read low 1 | locus YLR027C, strain aat2, active compounds read low 0.993 | locus YLR039C, strain RIC1, active compounds read low 1.05 | locus YLR058C, strain SHM2, active compounds read low 1 | locus YLR102C, strain apc9, active compounds read low 0.986 | locus YLR113W, strain HOG1, active compounds read low 0.964 | locus YLR221C, strain rsa3, active compounds read low 0.989 | locus YLR258W, strain gsy2, active compounds read low 0.995 | locus YLR262C, strain YPT6 (second series), active compounds read low 0.994 | locus YLR262C, strain YPT6, active compounds read low 1.1 | locus YLR268W, strain sec22, active compounds read low 1.01 | locus YLR320W, strain mms22, active compounds read low 0.995 | locus YLR342W, strain FKS1, active compounds read low 0.996 | locus YLR357W, strain rsc2, active compounds read low 1.04 | locus YLR370C, strain arc18, active compounds read low 1 | locus YLR371W, strain rom2, active compounds read low 0.964 | locus YLR384C, strain iki3, active compounds read low 1 | locus YLR418C, strain cdc73, active compounds read low 0.992 | locus YML016C, strain PPZ1, active compounds read low 1.01 | locus YML032C, strain rad52, active compounds read low 0.971 | locus YML120C, strain ndi1, active compounds read low 1 | locus YML124C, strain tub3, active compounds read low 0.978 | locus YMR058W, strain fet3, active compounds read low 1 | locus YMR078C, strain ctf18, active compounds read low 0.951 | locus YMR125W, strain sto1, active compounds read low 0.995 | locus YMR129W, active compounds read low 0.996 | locus YMR205C, strain PFK2, active compounds read low 0.995 | locus YMR223W, strain ubp8, active compounds read low 0.963 | locus YMR231W, strain pep5, active compounds read low 1.02 | locus YMR263W, strain SAP30, active compounds read low 0.988 | locus YMR307W, strain GAS1, active compounds read low 1.24 | locus YNL067W, strain RPL9B, active compounds read low 0.973 | locus YNL071W, strain lat1, active compounds read low 1.01 | locus YNL153C, strain GIM3, active compounds read low 0.99 | locus YNL183C, strain NPR1, active compounds read low 0.964 | locus YNL209W, strain ssb2, active compounds read low 0.997 | locus YNL233W, strain BNI4, active compounds read low 1.01 | locus YNL248C, strain rpa49, active compounds read low 0.999 | locus YNL250W, strain rad50, active compounds read low 0.954 | locus YNL271C, strain bni1, active compounds read low 0.986 | locus YNL298W, strain CLA4, active compounds read low 0.977 | locus YNL307C, strain MCK1, active compounds read low 0.992 | locus YNL322C, strain KRE1 (second series), active compounds read low 0.997 | locus YNR049C, strain mso1, active compounds read low 1 | locus YNR052C, strain pop2, active compounds read low 0.968 | locus YOL012C, strain htz1 1.17 | locus YOL147C, strain pex11, active compounds read low 0.979 | locus YOR001W, strain rrp6, active compounds read low 0.982 | locus YOR061W, strain CKA2, active compounds read low 1.01 | locus YOR069W, strain VPS5, active compounds read low 0.996 | locus YOR070C, strain gyp1, active compounds read low 0.985 | locus YOR080W, strain dia2, active compounds read low 0.999 | locus YOR083W, strain WHI5, active compounds read low 0.983 | locus YOR106W, strain vam3, active compounds read low 0.994 | locus YOR136W, strain idh2, active compounds read low 0.989 | locus YOR144C, strain elg1, active compounds read low 0.99 | locus YOR184W, strain ser1, active compounds read low 1.03 | locus YOR231W, strain MKK1, active compounds read low 0.988 | locus YOR265W, strain rbl2, active compounds read low 1.01 | locus YOR270C, strain vph1, active compounds read low 0.999 | locus YOR290C, strain snf2, active compounds read low 0.949 | locus YOR316C, strain cot1, active compounds read low 0.974 | locus YPL051W, strain arl3, active compounds read low 0.999 | locus YPL055C, strain LGE1, active compounds read low 1.03 | locus YPL078C, strain atp4, active compounds read low 1.01 | locus YPL106C, strain sse1, active compounds read low 1.02 | locus YPL240C, strain hsp82, active compounds read low 0.986 | locus YPL256C, strain CLN2, active compounds read low 0.974 | locus YPR119W, strain clb2, active compounds read low 0.967 | locus YPR141C, strain kar3, active compounds read low 0.951 | locus YPR163C, strain tif3, active compounds read low 0.969 | locus YPR167C, strain met16, active compounds read low 0.983 | strain wtn01, active compounds read low 1.01
